Only some compounds are listed: those with a hit (about 4.8% of all), similar ones and a draw of the others.
SMARCA2 activ: SMARCA2 function activation, primary screen; MG213 cells, MMTV-luciferase reporter, dexamethasone, overnight; activation, % at 9.1 µM; actives 1% (n = 370,000); AID 652017; in the data active = activation above about 7.8%;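 note: 0% = vehicle wells and 100% = reference activator wells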
hcDAF12 agonist: H. contortus DAF-12 activation, primary screen; HEK293 hcDAF-12 lit1-tk-luc reporter, luminescence; 0% DMSO, 100% Δ7-dafachronic acid; activation, % at 6.8 µM; actives 1.4% (n = 370,000); AID 652067;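 active = activation above the mean of all tested compounds plus 3 SD, cut at about 5.5% in these data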;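 note: 100% = response to 3 µM Δ7-dafachronic acid high control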
ssDAF-12 act: S. stercoralis DAF-12 activation, primary screen | actives 1% (n = 370,000) | HEK293 ssDAF-12/GRIP1 lit1-tk-luc reporter, luminescence; % of 3 µM dafachronic acid response | activation, % at 6.8 µM | AID 652126;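 active = activation above the mean over all tested compounds plus 3 SD, cut at about 0.9% in these data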;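 note: 0% = DMSO-only wells and 100% = 3 µM delta7-dafachronic acid wells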
hgDAF-12 ag: agonists of H. glycines DAF-12 nuclear receptor. HEK293 GAL4-hgDAF12 UAS-luciferase reporter, agonist luminescence; normalized to butyrate control. activation, % at 6.8 µM. actives 1.8% (n = 370,000);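 active = activation above a cutoff set at the mean of all screened compounds plus 3 SD, cut at about 10% in these data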;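 note: 0% = DMSO wells and 100% = sodium butyrate wells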
DAX1 inh-1: inhibitors of DAX1 repression of SF-1 activated StAR promoter | HEK293T StAR-luciferase reporter, SF-1/DAX-1 repression relief | inhibition, % at 6.8 µM | actives 1.1% (n = 370,000) | AID 652010;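 active = inhibition above the mean over all tested compounds plus 3 SD, cut at about 3.6% in these data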;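 note: 0% = DAX-1 cells with DMSO and 100% = cells lacking DAX-1 with DMSO; higher inhibition means more luminescence from relief of DAX-1 repression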
DAX1 inh-2: inhibits human nuclear receptor DAX1; actives 0.99% (n = 340,000); HEK293 Gal4-DAX1 luciferase reporter, luminescence; P51843; inhibition, % at 6.75 µM;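 active = inhibition above the mean over all tested compounds plus 3 SD, cut at about 4.2% in these data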;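 note: 0% = DAX1-transfected cells with DMSO and 100% = empty-vector control cells with DMSO; inhibition shows as a rise in luminescence from relieved DAX1 repression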
Target sequence (P51843 207-470 limits assumed): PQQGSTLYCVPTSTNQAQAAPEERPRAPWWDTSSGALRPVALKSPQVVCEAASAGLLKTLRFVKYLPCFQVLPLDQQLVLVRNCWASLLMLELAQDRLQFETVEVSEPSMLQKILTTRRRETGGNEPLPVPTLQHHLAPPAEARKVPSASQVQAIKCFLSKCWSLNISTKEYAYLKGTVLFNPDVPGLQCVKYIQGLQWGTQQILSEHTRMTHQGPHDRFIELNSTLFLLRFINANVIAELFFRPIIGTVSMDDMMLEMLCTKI
SMARCA2 act conf: confirmation of SMARCA2 (BRM) function activators; shares compounds with SMARCA2 activ; MG213 cells, MMTV-luciferase with dexamethasone, luminescence, overnight; MG213 cells expressing E1A, Rb sequestered; DMSO wells 0%, reference activator 100%; activation, % at 9.1 µM; actives 30% (n = 3,500); AID 652260;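 active = activation above its plate's cutoff, the mean activation of tested wells plus 3 SD, cut at about 7.9% in these data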
GAL4-VP16 Luc: GAL4-VP16 reporter activation counter-screen | shares compounds with SMARCA2 activ | HEK293 GAL4-VP16 pG5luc reporter, luciferase luminescence; scaled: DMSO wells 0%, SAHA wells 100% | activation, % at 9.1 µM | actives 41% (n = 3,500) | AID 686939;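 active = activation above the solvent-only control well mean plus 3 SD, averaged across control plates, cut at about 5.2% in these data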
* hit, by the source's call.

How did COc1ccc(C)cc1S(=O)(=O)N(C)CC(=O)N1CCCCC1 do in these assays?
SMARCA2 activ: 0; hcDAF12 agonist: 2; ssDAF-12 act: -1; hgDAF-12 ag: 0; DAX1 inh-1: 0; DAX1 inh-2: -1

What do the screens show for `Cc1ccc(NC(=O)CCNS(=O)(=O)c2ccc3c(c2)oc(=O)n3C)cc1`?
SMARCA2 activ: -2; hcDAF12 agonist: 0; ssDAF-12 act: -1; hgDAF-12 ag: 2; DAX1 inh-1: 1; DAX1 inh-2: 0

Results for CNC(=S)Nc1sc2c(c1C(=O)OC)CCC2 ?
SMARCA2 activ: 9.1*; hcDAF12 agonist: 0; ssDAF-12 act: 0; hgDAF-12 ag: 1; DAX1 inh-1: 0; DAX1 inh-2: 0; SMARCA2 act conf: 0; GAL4-VP16 Luc: 0

Results for CC1CCc2c(sc(/N=C/c3ccco3)c2C(N)=O)C1 (centres undefined) ?
SMARCA2 activ: 8.8*; hcDAF12 agonist: 0; ssDAF-12 act: -1; hgDAF-12 ag: 3; DAX1 inh-1: 2; DAX1 inh-2: 3; SMARCA2 act conf: 7; GAL4-VP16 Luc: 6.2*

What do the screens show for `CC1CCCN(C(=O)CSc2nnc3ccccn23)C1` (centres undefined)?
SMARCA2 activ: -1; hcDAF12 agonist: 2; ssDAF-12 act: -1; hgDAF-12 ag: 3; DAX1 inh-1: 1; DAX1 inh-2: 0

How did CC(C)c1cc(C(=O)N2CCCC(Nc3ccc(F)cc3)C2)nc(N)n1 (centres undefined) do in these assays?
SMARCA2 activ: -4; hcDAF12 agonist: -1; ssDAF-12 act: -1; hgDAF-12 ag: 0; DAX1 inh-1: -1; DAX1 inh-2: 0

Results for CCc1ccc(NC(=S)N2CCN(C)CC2)cc1 ?
SMARCA2 activ: 4; hcDAF12 agonist: 4; ssDAF-12 act: -1; hgDAF-12 ag: 0; DAX1 inh-1: 3; DAX1 inh-2: 1

What do the screens show for `Cc1ccc(NC(=S)NC2CCCC2)cc1C`?
SMARCA2 activ: 4; hcDAF12 agonist: -1; ssDAF-12 act: -1; hgDAF-12 ag: 3; DAX1 inh-1: 0; DAX1 inh-2: 0

What do the screens show for `CC1CCC2(CC1)NC(=O)N(CC(=O)Nc1ccc3c(c1)OCCO3)C2=O` (centres undefined)?
SMARCA2 activ: 12*; hcDAF12 agonist: 2; ssDAF-12 act: -1; hgDAF-12 ag: 2; DAX1 inh-1: 1; DAX1 inh-2: 0; SMARCA2 act conf: 10*; GAL4-VP16 Luc: 3

Results for Cc1ccc2nc(Cl)c(C3CC(c4cccs4)=NN3S(C)(=O)=O)cc2c1 (centres undefined) ?
SMARCA2 activ: 11*; hcDAF12 agonist: 0; ssDAF-12 act: -1; hgDAF-12 ag: 6; DAX1 inh-1: 0; DAX1 inh-2: 0; SMARCA2 act conf: -1; GAL4-VP16 Luc: 1

Results for O=C(COc1ccccc1)NCCSc1ccccc1 ?
SMARCA2 activ: 9.4*; hcDAF12 agonist: 1; ssDAF-12 act: 0; hgDAF-12 ag: 4; DAX1 inh-1: 1; DAX1 inh-2: 0; SMARCA2 act conf: 10*; GAL4-VP16 Luc: 7.7*

What do the screens show for `Cn1nc([N+](=O)[O-])nc1S(C)(=O)=O`?
SMARCA2 activ: 52*; hcDAF12 agonist: 0; ssDAF-12 act: -1; hgDAF-12 ag: 0; DAX1 inh-1: 0; DAX1 inh-2: -1; SMARCA2 act conf: 49*; GAL4-VP16 Luc: 0

How did O=C(COC(=O)c1ccc(Cl)c(S(=O)(=O)N2CCCCC2)c1)NC1CCCCC1 do in these assays?
SMARCA2 activ: 15*; hcDAF12 agonist: -1; ssDAF-12 act: 0; hgDAF-12 ag: 0; DAX1 inh-1: 1; DAX1 inh-2: 2; SMARCA2 act conf: 2; GAL4-VP16 Luc: -1

Results for COc1ccc2[nH]c(=O)c(C(c3nnnn3C(C)(C)C)N(Cc3ccco3)CC3CCCO3)cc2c1 (centres undefined) ?
SMARCA2 activ: 12*; hcDAF12 agonist: 0; ssDAF-12 act: -1; hgDAF-12 ag: -2; DAX1 inh-1: 0; DAX1 inh-2: 0; SMARCA2 act conf: -3; GAL4-VP16 Luc: 1

Results for COc1ccc(-c2nnc(-c3ccc(C)cc3)o2)cc1 ?
SMARCA2 activ: 3; hcDAF12 agonist: 3; ssDAF-12 act: 1; hgDAF-12 ag: 8; DAX1 inh-1: 2; DAX1 inh-2: 3

How did CSc1ccccc1NC(=O)CN(C)CC(=O)c1c(C)[nH]c2ccccc12 do in these assays?
SMARCA2 activ: 4; hcDAF12 agonist: 0; ssDAF-12 act: -1; hgDAF-12 ag: -3; DAX1 inh-1: 1; DAX1 inh-2: 0

How did COCCN(CC(=O)Nc1cccc(C)c1C)C(=O)c1ccc2ccccc2n1 do in these assays?
SMARCA2 activ: 9.0*; hcDAF12 agonist: 4; ssDAF-12 act: 0; hgDAF-12 ag: 6; DAX1 inh-1: 2; DAX1 inh-2: 0; SMARCA2 act conf: 6; GAL4-VP16 Luc: 2

Results for O=C(Nc1nnc([C@H]2C[C@H](O)[C@@H](CO)O2)s1)Nc1cccc2c1CCCC2 ?
SMARCA2 activ: 1; hcDAF12 agonist: 1; ssDAF-12 act: -1; hgDAF-12 ag: 0; DAX1 inh-1: 1

What do the screens show for `O=C(CSc1nnc(-c2ccco2)o1)c1ccccc1Cl`?
SMARCA2 activ: 9.3*; hcDAF12 agonist: 0; ssDAF-12 act: -1; hgDAF-12 ag: 1; DAX1 inh-1: -1; DAX1 inh-2: -1; SMARCA2 act conf: 6; GAL4-VP16 Luc: 1

How did Cc1ccc(/C(C#N)=C\c2ccc(N3CCOCC3)o2)cc1 do in these assays?
SMARCA2 activ: 9.1*; hcDAF12 agonist: 0; ssDAF-12 act: -1; hgDAF-12 ag: -4; DAX1 inh-1: -1; DAX1 inh-2: -1; SMARCA2 act conf: 14*; GAL4-VP16 Luc: 21*

Results for CCOc1ccc(CN(C)C(=O)CNC(=O)C2CCCCC2)cc1OC ?
SMARCA2 activ: -3; hcDAF12 agonist: -2; ssDAF-12 act: -1; hgDAF-12 ag: 1; DAX1 inh-1: 0; DAX1 inh-2: -2

Results for COc1cc(/C=C(\C#N)C(=O)Nc2ccccc2)ccc1OCCN1CCOCC1 ?
SMARCA2 activ: 8.5*; hcDAF12 agonist: 3; ssDAF-12 act: -1; hgDAF-12 ag: 0; DAX1 inh-1: 1; DAX1 inh-2: 2; SMARCA2 act conf: 5; GAL4-VP16 Luc: 6.0*

What do the screens show for `Cc1ccc(NC(=O)c2ccc(N3C(=O)C4CC=C(Cl)CC4C3=O)cc2)cc1` (centres undefined)?
SMARCA2 activ: 3; hcDAF12 agonist: -1; ssDAF-12 act: -1; hgDAF-12 ag: 2; DAX1 inh-1: 2; DAX1 inh-2: -1
